# Compound activity as filed in PubChem.
# Rows were chosen to be rich in hits. Some 21% of all compounds tested hit in one or more screens of this group.
# HCV inhibitor: blocks hepatitis C virus; hit rate 3.4% among 340,000; AID 651820; Huh7.5.1 HCVcc-Cre infection, luciferase reporter, 44 h; Potency, µM (series often up to 41.8 µM), inactives show top-dose activity change, negative = inhibition, hits mostly inhibitors; also: potency is read from the fitted curve at half-maximal effect; % is scaled to controls: 0 for no effect and ±100 for the full control effect
#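 HCVcc-Cre virus at an moi near 0.5 was added right after compound to cells cultured 4 h from seeding (1,000 cells/well). Luciferase activity was determined 44 h later, 15 min after substrate addition at RT.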
# Shiga inhibitor: blocks Shiga toxin action in Vero cells; hit rate 9.2% among 290,000; AID 2315; inhibition, % at 38.7 µM; Vero cells, Shiga toxin protein synthesis inhibition reporter; in the data active = inhibition mostly above about 28%, no sharp cut-off; inactive = mostly below about 43%; also: 0% is about no effect
# CHX counter: counter-screen hit for Shiga toxin inhibitors, cycloheximide | cell reporter, cycloheximide protein synthesis inhibition counterscreen | max response, % | hit rate 12% among 300,000; in the data active = max response mostly above about 13%, no sharp cut-off; inactive = mostly below about 14%; also: read at 38.3 µM for the half of the compounds with a filed dose; 0% is about no effect
# Pf growth 96h: P. falciparum growth inhibition at 96 hours. hit rate 6.9% among 320,000. Potency, µM (highest dose often 28.7 µM), inactives show top-dose activity change, negative = inhibition, most hits filed as inhibitors. P. falciparum luciferase reporter growth, 96 h; also: potency is read from the fitted curve at half-maximal effect; % is scaled to controls: 0 for no effect and ±100 for the full control effect
#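 Readout is luminescence from an integrated firefly luciferase in P. falciparum. Red cells, 2% hematocrit and 0.05% parasitemia final, were cultured with compound through two parasite generations (96 hours) at 37 C, 5% CO2.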
# AMA1-RON2 inh: inhibitors of Plasmodium falciparum AMA1-RON2 interaction; AlphaScreen AMA1-biotinylated RON2 peptide binding; Potency, µM (top dose mostly 58.2 µM), without a hit: at the top dose activity change, negative = inhibition, hits mostly inhibitors; hit rate 0.2% among 360,000; AID 720542;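 also: potency is read from the fitted curve at half-maximal effect; 0% = vehicle wells and -100% = peptide control; nearly all actives have a fitted effect of over 45% in size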
#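 AMA1 (3D7) with his tag at 25 nM final met compounds first, then biotinylated RON2 peptide at 25 nM; detection used donor plus acceptor beads, 10 µg/mL apiece, read by AlphaScreen after 30 min at room temperature.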
# Pf growth 48h: inhibits P. falciparum growth in the first generation, 48 h. P. falciparum luciferase growth in erythrocytes, 48 h. Potency, µM (doses to about 28.7 µM), without a hit: at the top dose activity change, negative = inhibition, most hits filed as inhibitors. hit rate 5.9% among 310,000; also: potency is read from the fitted curve at half-maximal effect; % is scaled to controls: 0 for no effect and ±100 for the full control effect
#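 A one-generation exposure of luciferase-tagged malaria parasites in RPMI 1640/Albumax erythrocyte culture, 37 C and 5% CO2. Inhibition is inferred from decreased luminescence after adding detection reagent.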
# The depositor's hits bear a star; ? = inconclusive; nt = no result shown; + = active, no number; [ ] = dose if it differs, or a comment. Unless noted, calls follow the shape of the dose curve; as a rule, active = well fitted curve in the direction sought with a large enough effect; inconclusive = small, poorly fitted or top-dose-only effect, or another doubt; inactive = no such curve, though single readings can be large; an effect the other way counts as inactive or inconclusive.
SMILES,HCV inhibitor,Shiga inhibitor,CHX counter,Pf growth 96h,AMA1-RON2 inh,Pf growth 48h
COc1cccc(C2=CC(c3cccs3)n3nnnc3N2)c1 (centres undefined),-5.9%,48.2*,40.6*,0.8%,8.4%,nt
O=C(NCCc1ccccc1)c1cccc(N2CCCC2=O)c1,-0.3%,30.3*,33.2*,?,?,98.2%
C/C(N)=C(/C#N)C(=O)CSc1nnc(NC(C)C)s1,18.3%,58.4*,30.1*,?,?,120.0%
Cc1ccc(S(=O)(=O)N2C[C@H]3C(=O)C[C@@H](c4ccc(Cl)cc4)N(S(=O)(=O)c4ccccc4C)[C@H]3C[C@H]2c2ccccc2)cc1,nt,nt,nt,nt,7.8%,nt
Cc1sc2c(c1C)C(=O)NC(c1ccccc1F)N2 (centres undefined),5.0%,99.8*,30.7*,101.8%,0.0%,63.5%
COc1ccccc1N(C)S(=O)(=O)c1ccc(C(=O)Nc2cc(OC)c(OC)c(OC)c2)cc1,?,nt,nt,nt,-3.7%,nt
O=C(N/N=C/c1ccco1)c1cccc(N2CCCC2=O)c1,17.7%,+,29.1*,61.6%,4.4%,85.0%
O=S1(=O)C2CC3C=CC2(CN1Cc1ccccc1)O3 (centres undefined),nt,8.7,3.8,nt,nt,nt
CN1CCN(c2c(F)cc3c(=O)c(C(=O)O)cn(CCF)c3c2F)CC1,nt,13.5,11.9,-4.1%,nt,-0.2%
Cc1cccc(C(C)C)c1NC(=O)C(C)OC(=O)Cc1n[nH]c(=O)c2ccccc12 (centres undefined),-6.2%,nt,nt,25.6%,4.9%,1.7%
C=CCn1cc(/C=N\NC(=O)c2cc3c(ccc4ccccc43)o2)c2ccccc21,10µM*,15.0,-3.7,-7.4%,1.6%,?
COc1ccc(S(=O)(=O)N(C)C2(C)CCS(=O)(=O)C2)cc1OC (centres undefined),1.8%,nt,nt,0.5%,6.5%,17.8%
COC(=O)C(=O)C/C(=N/Nc1ncnc2ccccc12)c1ccc(Cl)cc1,?,86.1*,27.0*,?,44.9%,14.5%
Fc1ccc(C(CCNCc2ccccn2)c2ccc(Cl)cc2)cc1 (centres undefined),?,-7.1,-4.8,?,42.1%,8.9%[0.00184 µM]
Cn1ccnc1SCC(=O)Nc1ccc(Cl)cn1,1.2%,31.0,23.4*,190.9%,24.4%,59.4%
O=C(NCc1ccccc1)C1=C[C@H](c2ccc(Br)cc2)C[C@H](OCc2ccc(CO)cc2)O1,-6.4%,13.6,-0.7,1.65µM*,-6.6%,?
S=C(c1ccc(-c2cc(Cl)ccc2Cl)o1)N1CCOCC1,-8.1%,-4.1,1.7,49.8%,?,?
O=C(OC1CO[C@H]2O[C@@H]1[C@H](OC(=O)c1ccccc1)[C@H]2OC(=O)c1ccccc1)c1ccccc1 (some centres undefined),-8.0%,nt,nt,nt,-6.9%,nt
COc1cccc2cc(C(=O)C3=C(O)C(=O)N(c4cc(C)on4)C3c3cccs3)oc12 (centres undefined),-4.8%,25.7,9.1,0.0%,-6.9%,5.3%
COc1ccc(N/N=C(C)/C(=N/O)C(=O)Nc2ccccc2)cc1,-9.1%,74.2*,29.1*,79.8%,-1.0%,54.1%
O=C(COc1ccc2c(-c3ccccc3)cc(=O)oc2c1)Nc1ccc(CN2CCOCC2)cc1,?,-4.1,-1.9,?,-1.5%,-10.0%
O=C(CC12CC3CC(CC(C3)C1)C2)N/N=C/c1ccc([N+](=O)[O-])o1,?,28.3,-6.5,71.1%,38.5%,5.22µM*
CCc1cc(C(=O)OC)c(NC(=O)CSc2nccn2C)s1,10µM*,-33.5,-0.3,?,-12.6%,-17.3%
Cn1c(=O)c([N+](=O)[O-])c(Cl)c2ccccc21,7.94µM*,2.6,-1.4,-3.1%,5.2%,-7.4%
CC(=O)NS(=O)(=O)c1ccc(N=c2ssc3c2-c2cc(C)ccc2NC3(C)C)cc1,?,-6.8,-4.9,?,?,-18.6%
SMILES,HCV inhibitor,Shiga inhibitor,CHX counter,Pf growth 96h,AMA1-RON2 inh,Pf growth 48h
C/C(=N\NC(=O)c1ccccc1)c1ccc(-n2ccnc2)cc1,7.5%,60.3*,37.1*,24.6%,6.4%,5.7%
C/C(=N/NC(=O)c1ccccn1)c1ccncc1,37.7%,91.7*,36.0*,?,84.6%,47.6%
O=C(O)C1C2C=CC(C2)C1C(=O)NCCCN1CCOCC1 (centres undefined),-17.3%,-18.8,16.0,11.7µM*,3.2%,5.5%
CCN(CC)C(=O)C1=C(C)N(Cc2ccc(C(C)(C)C)cc2)C(=O)C(CC(=O)NCCCCc2ccccc2)C1 (centres undefined),nt,nt,nt,nt,-4.5%,nt
CCOC(=O)c1ccc(NS(=O)(=O)c2c(C)n[nH]c2C)cc1,-10.4%,nt,nt,-5.0%,-2.7%,2.7%
Cc1ccc(NC(=O)c2oc3ccc(Br)cc3c2C)cc1S(=O)(=O)N1CCOCC1,1.0%,nt,nt,nt,0.7%,nt
O=C(c1cc(-c2ccc(Cl)cc2)n[nH]1)N1CCN(C(=O)c2ccco2)CC1,-5.2%,5.9,5.4,?,-0.2%,13.1%
O=c1ccc2ccc(OCc3nnc(-c4ccccc4Br)o3)cc2o1,-0.6%,42.7*,17.7,?,5.7%,12.3%
CCc1ccccc1NC(=S)N(CCCN1CCOCC1)Cc1cccs1,-2.5%,0.2,4.2,2.62µM*,-0.4%,-17.3%
COc1ccc(-c2ccc(-c3nc4ccc(C)cn4c3NC3CCCCC3)cc2OC)cc1,?,nt,nt,11.7µM*,-23.9%,11.7µM*
CCN(CC)CCOc1ccc(/C(=C(\Cl)c2ccccc2)c2ccccc2)cc1,11.2µM*,nt,nt,2.33µM*,?,2.08µM*
NC(=O)C1CCN(C(=O)c2cc(-c3ccc(Cl)cc3)nc3ccccc23)CC1,-15.7%,nt,nt,nt,10.6%,nt
O=C(Nc1ccc2[nH]ncc2c1)c1ccccc1Cl,-6.7%,21.8,16.1*,?,-1.6%,130.1%
O=C(CN(C(=O)c1csnn1)c1ccc(Cl)cc1)NC1CCCC1,2.3%,8.3,-4.1,2.0%,-6.4%,33.0%
COC(=O)N/N=C/c1cccs1,9.7%,22.3,-1.4,?,-3.5%,30.5%
O=C(/C=C/[C@H]1O[C@@H](n2ccc(=O)[nH]c2=O)[C@H](O)[C@@H]1O)NCc1cccc2ccccc12,nt,nt,nt,nt,-12.7%,nt
Cn1ncc2c(Nc3ccc4ccccc4c3)ncnc21,?,80.7*,32.9*,?,0.8%,136.3%
O=C(c1ccco1)N1CCN(C(=O)c2cc3ccccc3oc2=O)CC1,-0.1%,-4.9,-2.4,-14.6%,16.8%,10.3%
CCN(CC)CCNC(=O)Cn1cnc2sc(C)c(S(=O)(=O)N3CC(C)CC(C)C3)c2c1=O (centres undefined),-1.4%,12.9,-2.9,-19.6%,1.9%,0.5%
Cc1nn(Cc2ccccc2Cl)c2sc(C(=O)Nc3ccccc3N3CCOCC3)cc12,12.6µM*,-19.5,-4.6,?,0.0%,?
